Data: PubChem BioAssay (NCI)
The panel holds about 83,000 compounds, 20% with a hit somewhere; the sample as a whole holds those more often.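 Percent growth is the endpoint: 0 to 100 indicates growth inhibition (40 means 60% inhibition), 0 means no net growth, and negative values indicate cell death.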 Active and inactive are the calls of the source. How the source made its calls: active means growth percent below 10; inactive means the rest.

tested on: KM12 colon; assay: NCI-60 one-dose screen, 48 h (100 = growth as untreated, 0 = no growth, -100 = all killed); conditions: 10 µM unless noted

Q: For O=C(Nc1ccc(C(=O)Nc2ccc(C3=NCCCN3)cc2)cc1)Nc1ccc(C2=NCCCN2)cc1, which growth is on record?
A: 88.9% (inactive)

Q: CC(C)C1CCC(C)C(C2(C#N)C(N)=NC(N)=C2C#N)C1=O (stereo not given) was tested. Which growth did it give?
A: 92.9% (inactive)

Q: O=C(/C=C/c1ccc2c(c1)OCO2)c1c(O)c2ccccc2oc1=O was tested. Which growth did it give?
A: 93.6% (inactive)

Q: With CCNC(=O)C#Cc1ccc2c(C(=Nc3ccc(CN(C)C)cc3)c3ccccc3)c(O)[nH]c2c1 as the compound, how does the growth read?
A: 6.13% (active)

Q: How did the growth turn out when CNS(=O)(=O)Nc1nccc(Cc2c(C)c3ccc(Oc4ncccn4)cc3oc2=O)c1F was run?
A: 26.1% (inactive)

Q: How did the growth turn out when C[C@@H](NC(=O)c1ncnc(N)c1Cl)c1ncc(C(=O)Nc2cc(C(F)(F)F)c(Cl)cn2)s1 was run?
A: 75.1% (inactive)

Q: COc1ccc(Nc2ncccc2NC(=O)c2cn(Cc3cccc(Oc4ccccc4)c3)nn2)cc1 was tested. Which growth did it give?
A: 84.8% (inactive)

Q: For COc1ccc(OC)c(NC2=C(SCCc3ccccc3)C(=O)c3ccccc3C2=O)c1, which growth is on record?
A: 76.7% (inactive)

Q: Which growth does the source give for O=C(O)c1ccc2c(c1)nc(Nc1cccc(Cl)c1)c1ccncc12 here?
A: 11.5% (inactive)

Q: How did the growth turn out when Cc1nc(Nc2n[nH]c3c2CN(C(=O)N[C@H](CN(C)C)c2ccccc2)C3(C)C)c2sccc2n1 was run?
A: -12.7% (active)

Q: NC1(C(=O)N[C@@H](CCO)c2ccc(Cl)cc2)CCN(c2ncnc3[nH]ccc23)CC1 was tested. Which growth did it give?
A: 5.76% (active)

Q: With COC[C@@H](C)n1c(C2CCOCC2)nc2c1C1C=C(OC)C(c3c(C)noc3C)=CC1N=C2 (stereo not given in full) as the compound, how does the growth read?
A: 43% (inactive)

Q: How did the growth turn out when N#CC1(C#N)C(c2cccs2)NC(c2cccs2)C1(C#N)C#N (stereo not given) was run?
A: 100% (inactive)

Q: With Cn1cnc(-c2cc3nccc(Oc4ccc(NC(=S)NC(=O)Cc5ccccc5)cc4F)c3s2)c1 as the compound, how does the growth read?
A: 21.8% (inactive)

Q: With C#Cc1cccc(Nc2ncnc3cc(OC)c(OCCCCCCC(=O)NO)cc23)c1 as the compound, how does the growth read?
A: 5.62% (active)

Q: CCCCn1c(C)nc2ccc(Nc3nc(N4CCN(C)CC4)nc4nc[nH]c34)cc21 was tested. Which growth did it give?
A: 93.6% (inactive)

Q: O=C(Cn1ccc2ccccc21)Nc1ccc(-c2nc3ccccc3s2)cc1 was tested. Which growth did it give?
A: 106% (inactive)

Q: How did the growth turn out when O=C(NOC[C@H](O)CO)c1ccc(F)c(F)c1Nc1ccc(I)cc1F was run?
A: 24.1% (inactive)

Q: For Cc1sc2c(c1C)c(=O)nc1c(-c3nc4ccccc4s3)n[nH]n12, which growth is on record?
A: 98.7% (inactive)

Q: With CC1(/C=N/NC(N)=S)NC(=O)NC1=O (stereo not given) as the compound, how does the growth read?
A: 104% (inactive)

Q: For COC(=O)CNC(=O)[C@@H](OC)[C@@H]1Cc2cc3cc(OC4CC(OC5CC(O)C(O)C(C)O5)C(O)C(C)O4)c(C)c(O)c3c(O)c2C(=O)[C@H]1OC1CC(OC2CC(OC3CC(C)(O)C(O)C(C)O3)C(O)C(C)O2)C(O)C(C)O1 (stereo not given in full), which growth is on record?
A: 6.86% (active)

Q: With COc1ccc2c(CCC(c3ccccc3)c3ccccc3)c3[n+](cc2c1OC)CCc1cc2c(cc1-3)OCO2 as the compound, how does the growth read?
A: -76.7% (active)

Q: O=C(NC[C@H](O)CO)c1ccncc1Nc1ccc(I)cc1F was tested. Which growth did it give?
A: 16.6% (inactive)

Q: Which growth does the source give for CC(C)(C)OC(=O)N1CCC(O)[C@@H](O[Si](c2ccccc2)(c2ccccc2)C(C)(C)C)[C@H]1/C=C/c1ccccc1 (stereo not given in full) here?
A: 47% (inactive)

Q: Which growth does the source give for C1=C\COCc2cc(ccc2OCCN2CCCC2)Nc2nccc(n2)-c2cccc(c2)COC/1 here?
A: -9.97% (active)

Q: How did the growth turn out when COc1cccc(Nc2ncnn3ccc(CN4CC[C@@H](N)[C@H](O)C4)c23)c1 was run?
A: 14.1% (inactive)

Q: C=C1C(=O)O[C@H]2[C@H]1CC/C(C=Nc1c(N)cc(C(F)(F)F)cc1C(F)(F)F)=C\CC[C@@]1(C)O[C@@H]21 was tested. Which growth did it give?
A: 14.4% (inactive)

Q: For CO[C@H]1C[C@@H]2CC[C@@H](C)[C@@](O)(O2)C(=O)C(=O)N2CCCC[C@H]2C(=O)O[C@H]([C@H](C)C[C@@H]2CC[C@@H](OC(=O)C(C)(CO)CO)[C@H](OC)C2)CC(=O)[C@H](C)/C=C(\C)[C@@H](O)[C@@H](OC)C(=O)[C@H](C)C[C@H](C)\C=C/C=C/C=C/1C, which growth is on record?
A: 34.1% (inactive)

Q: For N#Cc1ccc(-n2nnc3ccccc32)cc1C#N, which growth is on record?
A: 96.4% (inactive)

Q: With CCN(CC)CCNc1ccc(N=Nc2cnc3ccccc3c2)c2ccccc12 as the compound, how does the growth read?
A: -87.3% (active)

Q: Which growth does the source give for O=c1[nH]c(N2CCOCC2)nc2scc(-c3ccccc3)c12 here?
A: 97.6% (inactive)

Q: CSc1nc2ncncc2[nH]1 was tested. Which growth did it give?
A: 116% (inactive)

Q: CN1CCC(CNc2ccc3ncc(-c4cccc(OC(F)(F)F)c4)n3n2)CC1 was tested. Which growth did it give?
A: -1.37% (active)

Q: Which growth does the source give for Nc1c2c(c(O)c3c1=C(CO)C=N3)=NCCS2 here?
A: -70.4% (active)

Q: With COc1cc2nccc(Oc3ccc(NC(=O)Nc4cc(C)on4)c(Cl)c3)c2cc1OC as the compound, how does the growth read?
A: 11.4% (inactive)
